In PMC7862700, “An all-to-all approach to the identification of sequence-specific readers for epigenetic DNA modifications on cytosine”:

Experiments:
Assay in all cases: DAPPL (digital affinity profiling via proximity ligation, sequencing); 10 mM Tris-HCl pH 7.5, 50 mM NaCl, 1 mM DTT, 4% glycerol, room temperature, 30 min; GST-TFs on glutathione beads, 16-mer random dsDNA library, 0.1% formaldehyde crosslink after washing; high values mean tight binding
FEV = target: T1, FEV (Homo sapiens, UniProt Q99581 1-238); conditions: protein: recombinant; tags: N-terminal GST; dsDNA, one strand shown
T1 sequence: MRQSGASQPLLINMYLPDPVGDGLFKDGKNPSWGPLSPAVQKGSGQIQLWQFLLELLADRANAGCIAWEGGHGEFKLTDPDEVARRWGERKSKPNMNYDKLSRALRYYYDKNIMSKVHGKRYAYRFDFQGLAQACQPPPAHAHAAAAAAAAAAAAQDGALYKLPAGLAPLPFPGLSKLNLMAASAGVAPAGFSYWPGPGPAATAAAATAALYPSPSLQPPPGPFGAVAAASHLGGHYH
How it was run: (§1)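 A tag-only sample was pooled with DNA-barcoded human transcription factors that had been expressed in yeast as GST fusions and captured on glutathione beads. The pools were incubated for 30 min at room temperature with 200 nmole of a random double-stranded 16-mer DNA library in Tris/NaCl/DTT/glycerol buffer, then washed, crosslinked with 0.1% formaldehyde, proximity-ligated (BsaI/T4 ligase, 1 h, 37 °C), PCR-amplified and sequenced on an Illumina NextSeq500. Binding signal is each hexamer's read frequency for a factor divided by its frequency for the tag-only sample.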

ETV5 = ETV5 (Homo sapiens, UniProt P41161 1-510); conditions: protein: recombinant; tags: N-terminal GST; dsDNA, one strand shown
Sequence of ETV5 (P41161 whole entry): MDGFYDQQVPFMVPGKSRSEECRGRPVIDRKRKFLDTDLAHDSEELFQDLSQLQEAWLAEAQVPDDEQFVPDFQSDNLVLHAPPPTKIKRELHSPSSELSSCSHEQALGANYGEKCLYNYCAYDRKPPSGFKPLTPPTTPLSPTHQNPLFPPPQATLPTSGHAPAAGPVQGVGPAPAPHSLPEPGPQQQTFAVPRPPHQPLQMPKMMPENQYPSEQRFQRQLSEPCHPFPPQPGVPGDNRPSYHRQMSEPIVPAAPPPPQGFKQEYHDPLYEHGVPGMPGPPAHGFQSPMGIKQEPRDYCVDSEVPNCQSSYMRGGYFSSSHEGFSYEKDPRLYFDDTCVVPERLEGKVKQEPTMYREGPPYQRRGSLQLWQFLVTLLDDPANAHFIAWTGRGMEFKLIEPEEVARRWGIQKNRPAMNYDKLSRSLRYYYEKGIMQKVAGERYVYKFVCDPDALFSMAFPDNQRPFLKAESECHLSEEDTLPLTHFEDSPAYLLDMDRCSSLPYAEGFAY
How it was run: as §1

HSF1 = HSF1 (Homo sapiens, UniProt Q00613 1-529); conditions: protein: recombinant; tags: N-terminal GST; chain copies: 3; dsDNA, one strand shown
Sequence of HSF1 (Q00613 whole entry): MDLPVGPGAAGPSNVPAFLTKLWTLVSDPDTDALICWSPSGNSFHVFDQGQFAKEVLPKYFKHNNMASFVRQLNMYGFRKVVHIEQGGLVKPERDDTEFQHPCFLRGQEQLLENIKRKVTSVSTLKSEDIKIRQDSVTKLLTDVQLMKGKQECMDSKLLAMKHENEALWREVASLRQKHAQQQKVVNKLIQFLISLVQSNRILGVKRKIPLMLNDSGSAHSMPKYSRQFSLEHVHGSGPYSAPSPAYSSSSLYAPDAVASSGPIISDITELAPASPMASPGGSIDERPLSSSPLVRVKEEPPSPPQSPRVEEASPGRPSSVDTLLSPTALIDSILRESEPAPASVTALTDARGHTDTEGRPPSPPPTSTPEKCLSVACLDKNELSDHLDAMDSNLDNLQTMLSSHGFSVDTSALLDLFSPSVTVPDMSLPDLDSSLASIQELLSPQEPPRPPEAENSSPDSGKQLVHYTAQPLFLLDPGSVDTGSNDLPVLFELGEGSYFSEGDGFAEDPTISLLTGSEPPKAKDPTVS
How it was run: as §1

SPIC = target: T2, SPIC (Homo sapiens, UniProt Q8N5J4 1-248); conditions: protein: recombinant; tags: N-terminal GST; dsDNA, one strand shown
T2 sequence: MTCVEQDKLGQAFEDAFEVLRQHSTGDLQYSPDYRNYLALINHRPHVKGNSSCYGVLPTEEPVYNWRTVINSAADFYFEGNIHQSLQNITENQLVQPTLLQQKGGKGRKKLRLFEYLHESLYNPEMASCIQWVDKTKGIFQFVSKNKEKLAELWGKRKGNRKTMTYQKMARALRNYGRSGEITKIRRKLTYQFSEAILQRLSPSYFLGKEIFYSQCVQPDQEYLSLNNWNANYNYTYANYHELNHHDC
How it was run: as §1

ELF4 = ELF4 (Homo sapiens, UniProt Q99607 1-663); conditions: protein: recombinant; tags: N-terminal GST; dsDNA, one strand shown
Sequence of ELF4 (Q99607 whole entry): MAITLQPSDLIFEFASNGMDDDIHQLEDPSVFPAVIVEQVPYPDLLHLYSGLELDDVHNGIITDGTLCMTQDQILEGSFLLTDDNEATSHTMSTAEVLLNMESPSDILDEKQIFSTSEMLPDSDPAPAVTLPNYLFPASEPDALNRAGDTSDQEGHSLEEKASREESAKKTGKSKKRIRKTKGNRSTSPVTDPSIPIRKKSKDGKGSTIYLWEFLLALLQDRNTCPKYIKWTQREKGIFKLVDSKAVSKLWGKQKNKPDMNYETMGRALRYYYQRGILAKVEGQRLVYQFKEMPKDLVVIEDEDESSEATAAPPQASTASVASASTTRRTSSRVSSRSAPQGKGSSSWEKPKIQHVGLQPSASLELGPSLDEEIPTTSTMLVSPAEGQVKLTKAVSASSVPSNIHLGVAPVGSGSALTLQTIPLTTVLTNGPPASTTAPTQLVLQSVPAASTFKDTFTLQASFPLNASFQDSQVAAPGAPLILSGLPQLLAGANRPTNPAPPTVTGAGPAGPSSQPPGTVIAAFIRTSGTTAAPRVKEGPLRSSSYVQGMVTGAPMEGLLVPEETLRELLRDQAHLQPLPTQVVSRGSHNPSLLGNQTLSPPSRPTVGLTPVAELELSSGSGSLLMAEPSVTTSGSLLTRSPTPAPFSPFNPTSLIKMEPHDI
How it was run: as §1

ELK4 = target: T3, ELK4 (Homo sapiens, UniProt P28324-2 1-405); conditions: protein: recombinant; tags: N-terminal GST; dsDNA, one strand shown
T3 sequence: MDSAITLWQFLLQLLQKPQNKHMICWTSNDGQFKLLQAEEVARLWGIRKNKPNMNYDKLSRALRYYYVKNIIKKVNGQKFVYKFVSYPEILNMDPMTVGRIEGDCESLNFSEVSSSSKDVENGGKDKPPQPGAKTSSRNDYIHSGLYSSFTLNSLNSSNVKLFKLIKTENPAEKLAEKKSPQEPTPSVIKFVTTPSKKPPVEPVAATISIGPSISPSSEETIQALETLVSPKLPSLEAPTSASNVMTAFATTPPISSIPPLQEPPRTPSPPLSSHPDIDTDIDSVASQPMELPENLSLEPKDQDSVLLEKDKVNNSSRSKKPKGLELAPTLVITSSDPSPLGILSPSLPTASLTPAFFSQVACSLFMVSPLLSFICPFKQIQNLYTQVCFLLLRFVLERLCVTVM
How it was run: as §1

ETV2 = target: T4, ETV2 (Homo sapiens, UniProt O00321 1-342); conditions: protein: recombinant; tags: N-terminal GST; dsDNA, one strand shown
T4 sequence: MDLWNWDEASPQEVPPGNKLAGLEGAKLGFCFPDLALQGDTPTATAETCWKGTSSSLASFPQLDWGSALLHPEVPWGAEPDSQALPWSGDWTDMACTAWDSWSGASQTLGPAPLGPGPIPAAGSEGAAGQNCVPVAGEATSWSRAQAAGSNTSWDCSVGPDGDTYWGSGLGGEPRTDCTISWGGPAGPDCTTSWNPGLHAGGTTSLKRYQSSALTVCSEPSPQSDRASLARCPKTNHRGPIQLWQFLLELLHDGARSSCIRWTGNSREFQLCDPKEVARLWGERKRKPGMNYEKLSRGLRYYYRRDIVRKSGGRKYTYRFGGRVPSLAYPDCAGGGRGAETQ
How it was run: as §1

ELF3 = target: T5, ELF3 (Homo sapiens, UniProt P78545 1-371); conditions: protein: recombinant; tags: N-terminal GST; dsDNA, one strand shown
T5 sequence: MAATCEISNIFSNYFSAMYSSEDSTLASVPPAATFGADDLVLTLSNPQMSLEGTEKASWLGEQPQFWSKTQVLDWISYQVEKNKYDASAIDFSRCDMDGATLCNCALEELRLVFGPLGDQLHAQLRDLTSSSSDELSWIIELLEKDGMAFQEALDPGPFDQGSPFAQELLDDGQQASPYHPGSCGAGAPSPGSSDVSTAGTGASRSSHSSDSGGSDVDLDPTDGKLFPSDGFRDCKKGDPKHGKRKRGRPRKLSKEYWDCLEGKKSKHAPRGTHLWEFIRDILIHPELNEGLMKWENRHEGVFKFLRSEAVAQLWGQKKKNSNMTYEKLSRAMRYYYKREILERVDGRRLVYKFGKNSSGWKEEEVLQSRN
How it was run: as §1

CRX = CRX (Homo sapiens, UniProt O43186 1-299); conditions: protein: recombinant; tags: N-terminal GST; dsDNA, one strand shown
Sequence of CRX (O43186 whole entry): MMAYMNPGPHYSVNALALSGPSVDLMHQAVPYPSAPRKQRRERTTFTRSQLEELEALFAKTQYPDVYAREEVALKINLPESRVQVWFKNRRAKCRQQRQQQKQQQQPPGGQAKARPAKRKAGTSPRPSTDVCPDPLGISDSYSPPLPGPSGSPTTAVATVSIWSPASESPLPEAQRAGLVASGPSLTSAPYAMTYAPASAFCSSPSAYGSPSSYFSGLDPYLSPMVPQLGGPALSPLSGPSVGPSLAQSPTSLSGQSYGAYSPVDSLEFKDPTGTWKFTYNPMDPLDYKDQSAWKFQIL
How it was run: as §1

ETV1 = ETV1 (Homo sapiens, UniProt P50549 1-477); conditions: protein: recombinant; tags: N-terminal GST; dsDNA, one strand shown
Sequence of ETV1 (P50549 whole entry): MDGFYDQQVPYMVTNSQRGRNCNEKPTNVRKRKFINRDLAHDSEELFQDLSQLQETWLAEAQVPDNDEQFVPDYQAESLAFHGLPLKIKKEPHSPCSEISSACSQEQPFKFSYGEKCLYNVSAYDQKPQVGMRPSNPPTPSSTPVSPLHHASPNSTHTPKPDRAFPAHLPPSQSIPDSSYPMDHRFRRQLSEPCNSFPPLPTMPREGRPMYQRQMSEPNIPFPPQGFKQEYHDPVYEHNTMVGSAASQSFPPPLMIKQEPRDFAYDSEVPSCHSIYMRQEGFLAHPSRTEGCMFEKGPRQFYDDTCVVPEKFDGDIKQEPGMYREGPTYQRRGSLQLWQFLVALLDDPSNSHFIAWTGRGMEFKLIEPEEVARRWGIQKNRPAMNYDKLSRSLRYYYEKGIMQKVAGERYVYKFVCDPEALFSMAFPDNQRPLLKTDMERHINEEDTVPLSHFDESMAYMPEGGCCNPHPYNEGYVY
How it was run: as §1

ERF = target: T6, ERF (Homo sapiens, UniProt P50548 1-548); conditions: protein: recombinant; tags: N-terminal GST; dsDNA, one strand shown
T6 sequence: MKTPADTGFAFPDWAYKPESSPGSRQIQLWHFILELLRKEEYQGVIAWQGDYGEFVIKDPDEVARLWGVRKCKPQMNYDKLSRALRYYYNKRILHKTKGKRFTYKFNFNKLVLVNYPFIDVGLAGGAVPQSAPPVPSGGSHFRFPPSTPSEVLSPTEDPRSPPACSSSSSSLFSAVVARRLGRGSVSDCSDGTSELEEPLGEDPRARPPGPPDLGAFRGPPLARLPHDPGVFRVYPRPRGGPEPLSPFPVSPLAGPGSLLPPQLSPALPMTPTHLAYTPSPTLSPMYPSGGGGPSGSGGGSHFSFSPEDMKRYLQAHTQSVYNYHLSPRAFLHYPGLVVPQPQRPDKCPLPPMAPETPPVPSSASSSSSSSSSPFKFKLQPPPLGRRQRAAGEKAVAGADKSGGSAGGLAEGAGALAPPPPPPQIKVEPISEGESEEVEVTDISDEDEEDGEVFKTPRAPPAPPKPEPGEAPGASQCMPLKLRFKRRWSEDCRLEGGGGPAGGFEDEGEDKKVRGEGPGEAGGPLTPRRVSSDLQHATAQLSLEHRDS
How it was run: as §1

ETV3L = target: T7, ETV3L (Homo sapiens, UniProt Q6ZN32 1-361); conditions: protein: recombinant; tags: N-terminal GST; dsDNA, one strand shown
T7 sequence: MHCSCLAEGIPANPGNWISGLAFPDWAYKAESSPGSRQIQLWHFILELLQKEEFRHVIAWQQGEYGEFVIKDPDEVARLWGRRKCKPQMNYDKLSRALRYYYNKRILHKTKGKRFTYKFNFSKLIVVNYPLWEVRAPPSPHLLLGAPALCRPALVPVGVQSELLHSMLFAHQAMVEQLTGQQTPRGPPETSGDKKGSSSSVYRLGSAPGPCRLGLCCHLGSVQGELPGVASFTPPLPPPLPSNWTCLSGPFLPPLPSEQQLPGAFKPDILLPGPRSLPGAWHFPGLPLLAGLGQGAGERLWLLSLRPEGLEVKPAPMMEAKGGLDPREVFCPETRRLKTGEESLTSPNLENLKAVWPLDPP
How it was run: as §1

ETS2 = target: T8, ETS2 (Homo sapiens, UniProt P15036 1-469); conditions: protein: recombinant; tags: N-terminal GST; dsDNA, one strand shown
T8 sequence: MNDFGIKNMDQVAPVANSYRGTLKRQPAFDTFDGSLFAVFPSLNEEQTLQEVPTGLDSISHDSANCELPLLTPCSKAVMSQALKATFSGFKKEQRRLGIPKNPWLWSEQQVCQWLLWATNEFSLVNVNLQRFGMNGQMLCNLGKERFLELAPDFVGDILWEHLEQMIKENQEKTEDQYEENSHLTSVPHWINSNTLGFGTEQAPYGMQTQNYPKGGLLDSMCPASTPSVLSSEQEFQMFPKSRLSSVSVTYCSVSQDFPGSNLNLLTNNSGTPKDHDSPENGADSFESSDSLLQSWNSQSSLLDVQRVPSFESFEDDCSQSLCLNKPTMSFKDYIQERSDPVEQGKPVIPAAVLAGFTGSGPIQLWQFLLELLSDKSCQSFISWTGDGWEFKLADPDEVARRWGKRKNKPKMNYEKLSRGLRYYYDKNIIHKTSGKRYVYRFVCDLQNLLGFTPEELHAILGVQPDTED
How it was run: as §1

SPDEF = target: T9, SPDEF (Homo sapiens, UniProt O95238 1-335); conditions: protein: recombinant; tags: N-terminal GST; dsDNA, one strand shown
T9 sequence: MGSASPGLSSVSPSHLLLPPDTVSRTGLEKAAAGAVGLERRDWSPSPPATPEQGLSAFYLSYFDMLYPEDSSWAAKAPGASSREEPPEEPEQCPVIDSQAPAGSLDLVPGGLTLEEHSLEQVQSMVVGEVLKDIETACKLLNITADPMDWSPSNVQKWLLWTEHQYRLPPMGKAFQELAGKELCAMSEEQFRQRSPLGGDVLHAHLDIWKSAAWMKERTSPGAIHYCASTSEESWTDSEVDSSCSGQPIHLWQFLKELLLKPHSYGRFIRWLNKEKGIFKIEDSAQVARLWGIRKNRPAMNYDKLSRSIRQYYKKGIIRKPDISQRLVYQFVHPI
How it was run: as §1

ETV7 = target: T10, ETV7 (Homo sapiens, UniProt Q9Y603 1-341); conditions: protein: recombinant; tags: N-terminal GST; dsDNA, one strand shown
T10 sequence: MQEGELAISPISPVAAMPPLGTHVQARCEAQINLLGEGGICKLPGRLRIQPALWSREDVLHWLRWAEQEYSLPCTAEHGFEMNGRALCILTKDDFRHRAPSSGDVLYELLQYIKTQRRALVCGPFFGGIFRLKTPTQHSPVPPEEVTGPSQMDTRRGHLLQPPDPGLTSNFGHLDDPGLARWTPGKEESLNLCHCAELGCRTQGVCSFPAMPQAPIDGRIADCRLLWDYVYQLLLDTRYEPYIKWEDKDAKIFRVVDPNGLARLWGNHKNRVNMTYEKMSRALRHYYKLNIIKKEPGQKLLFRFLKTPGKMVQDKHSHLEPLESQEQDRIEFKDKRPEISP
How it was run: as §1

ELF5 = target: T11, ELF5 (Homo sapiens, UniProt Q9UKW6-2 1-255); conditions: protein: recombinant; tags: N-terminal GST; dsDNA, one strand shown
T11 sequence: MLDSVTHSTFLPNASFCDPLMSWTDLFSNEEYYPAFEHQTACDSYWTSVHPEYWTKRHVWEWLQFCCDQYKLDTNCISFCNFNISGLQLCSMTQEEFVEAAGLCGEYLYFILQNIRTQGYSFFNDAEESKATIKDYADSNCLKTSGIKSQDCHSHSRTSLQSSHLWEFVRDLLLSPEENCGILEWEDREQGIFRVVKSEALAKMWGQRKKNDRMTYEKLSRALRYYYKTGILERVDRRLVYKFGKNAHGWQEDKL
How it was run: as §1

ETV3 = target: T12, ETV3 (Homo sapiens, UniProt P41162-2 1-143); conditions: protein: recombinant; tags: N-terminal GST; dsDNA, one strand shown
T12 sequence: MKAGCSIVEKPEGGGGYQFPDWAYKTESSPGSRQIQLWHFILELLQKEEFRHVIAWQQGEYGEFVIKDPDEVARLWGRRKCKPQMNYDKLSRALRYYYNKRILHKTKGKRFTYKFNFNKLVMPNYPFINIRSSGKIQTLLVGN
How it was run: as §1

ETV6 = ETV6 (Homo sapiens, UniProt P41212 1-452); conditions: protein: recombinant; tags: N-terminal GST; dsDNA, one strand shown
Sequence of ETV6 (P41212 whole entry): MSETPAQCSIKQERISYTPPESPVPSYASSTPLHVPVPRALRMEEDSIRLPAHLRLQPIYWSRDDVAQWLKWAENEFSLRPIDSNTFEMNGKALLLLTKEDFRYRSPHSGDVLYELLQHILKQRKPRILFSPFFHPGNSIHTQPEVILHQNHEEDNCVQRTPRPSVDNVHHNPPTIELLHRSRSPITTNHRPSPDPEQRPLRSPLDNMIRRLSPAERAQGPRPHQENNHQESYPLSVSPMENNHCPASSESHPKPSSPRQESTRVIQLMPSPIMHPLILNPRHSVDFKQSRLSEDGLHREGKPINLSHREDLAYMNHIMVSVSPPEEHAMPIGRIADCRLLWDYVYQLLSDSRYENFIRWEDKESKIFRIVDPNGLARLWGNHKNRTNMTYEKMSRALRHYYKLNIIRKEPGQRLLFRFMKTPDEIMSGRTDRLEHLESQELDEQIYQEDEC
How it was run: as §1

TAATCC
binding signal (FEV): 1.24 fold enrichment (6-mer frequency, TF over GST control) | binding signal (ETV5): 1.3 fold enrichment (6-mer frequency, TF over GST control) | binding signal (HSF1): 4.27 fold enrichment (6-mer frequency, TF over GST control) | binding signal (SPIC): 1.14 fold enrichment (6-mer frequency, TF over GST control) | binding signal (ELF4): 1.23 fold enrichment (6-mer frequency, TF over GST control) | binding signal (ELK4): 1.23 fold enrichment (6-mer frequency, TF over GST control) | binding signal (ETV2): 1.2 fold enrichment (6-mer frequency, TF over GST control) | binding signal (ELF3): 1.22 fold enrichment (6-mer frequency, TF over GST control) | binding signal (CRX): 7.84 fold enrichment (6-mer frequency, TF over GST control) | binding signal (ETV1): 1.26 fold enrichment (6-mer frequency, TF over GST control) | binding signal (ERF): 1.12 fold enrichment (6-mer frequency, TF over GST control) | binding signal (ETV3L): 1.21 fold enrichment (6-mer frequency, TF over GST control) | binding signal (ETS2): 1.36 fold enrichment (6-mer frequency, TF over GST control) | binding signal (SPDEF): 1.44 fold enrichment (6-mer frequency, TF over GST control) | binding signal (ETV7): 1.28 fold enrichment (6-mer frequency, TF over GST control) | binding signal (ELF5): 1.19 fold enrichment (6-mer frequency, TF over GST control) | binding signal (ETV3): 1.29 fold enrichment (6-mer frequency, TF over GST control) | binding signal (ETV6): 1.27 fold enrichment (6-mer frequency, TF over GST control)
